Rows were chosen to be rich in hits. Some 4.6% of all compounds tested hit in one or more screens of this group.
VACV Venus inh: vaccinia inhibition (Venus reporter); AID 720580; actives 0.46% (n = 330,000); Potency, µM (doses to about 36.5 µM), actives largely listed as inhibitors; Vaccinia virus Venus reporter expression, fluorescence; calls by dose curve; tested in A549 cells; note: nearly all actives have a fitted effect of over 30% in size
Lassa entry inh: blocks Lassa virus binding to or entry into cells | Potency, µM (series often up to 37.9 µM), usual class: inhibitors | actives 1.2% (n = 300,000) | Lassa virus pseudotype entry inhibition, cell reporter; calls by dose curve; tested in HEK293 cells; note: nearly all actives have a fitted effect of over 50% in size
Vaccinia mCherry: inhibitors of vaccinia virus infection (mCherry reporter signal) | actives 0.63% (n = 310,000) | AID 720579 | Potency, µM (highest dose often 36.5 µM), usual class: inhibitors | Vaccinia virus mCherry reporter infection, fluorescence; calls by dose curve; tested in A549 cells; note: nearly all actives have a fitted effect of over 35% in size
MARV entry inh: Marburg virus entry inhibition | Marburg virus pseudotyped entry inhibition, cell reporter | Potency, µM (highest dose often 37.8 µM), usual class: inhibitors | actives 1.8% (n = 300,000) | AID 540276; calls by dose curve; tested in HEK293 cells
HCV inhibitor: blocks hepatitis C virus. Huh7.5.1 HCVcc-Cre infection, luciferase reporter, 44 h. AID 651820. actives 3.4% (n = 340,000). Potency, µM (highest dose often 41.8 µM), hits mostly inhibitors; active = well fitted inhibition curve with a large enough effect; inconclusive = small, poorly fitted or top-dose-only effect, or another doubt; inactive = no such curve, though single readings can be large or run the other way
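Antiviral activity was scored by luciferase reporter output from cells infected with HCVcc-Cre (~0.5 moi) in presence of compound, 44 h infection period, cells seeded 1,000/well 4 h prior.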
Large screens that a line does not name were inactive.

COc1ccccc1C1CN(Cc2cccn2-c2ncccn2)Cc2ccccc2O1 (centres undefined)	none (no result: Lassa entry inh, MARV entry inh, HCV inhibitor)
COC(=O)C1=C(c2cccc(OCc3ccccc3)c2)C[C@@H]2CC[C@H]1N2C(=O)NCc1ccc(OC)cc1	VACV Venus inh inconclusive, HCV inhibitor 22µM (no result: Lassa entry inh, MARV entry inh)
Cc1ccccc1OCCSc1nc(N(C)C)nc(N(C)C)n1	MARV entry inh inconclusive
Cn1cc(/C=N/n2cnc3scc(-c4ccccc4)c3c2=O)c2ccccc21	VACV Venus inh inconclusive, Vaccinia mCherry inconclusive, MARV entry inh inconclusive, HCV inhibitor 6.3µM
COc1ccc(Br)cc1CSC(=N)N	MARV entry inh 13µM, HCV inhibitor inconclusive
O=c1c2sc3ccccc3c2n(Cc2ccc(F)cc2)c(=O)n1Cc1ccco1	none (no result: HCV inhibitor)
CCN1/C(=C/C=C/C=C/c2sc3ccccc3[n+]2CC)Sc2ccccc21	Lassa entry inh 1.84µM, MARV entry inh 4.61µM
O=C1C=C(NC2=CC3OC(c4ccccc4)OCC3OC2=O)CCC1 (centres undefined)	VACV Venus inh inconclusive, Lassa entry inh 10µM, Vaccinia mCherry inconclusive, MARV entry inh inconclusive, HCV inhibitor inconclusive
Cc1ccc(CN(C(=O)COc2cccc([N+](=O)[O-])c2)c2ccccn2)o1	Lassa entry inh inconclusive, MARV entry inh 2.82µM (no result: HCV inhibitor)
CCN(CC(=O)NCc1cccs1)C(=O)/C=C/c1ccc(OC)cc1OC	HCV inhibitor 20µM
COc1ccc2c(c1)C(C)=CC(C)(C)N2S(=O)(=O)c1ccc(Br)cc1	Lassa entry inh inconclusive, MARV entry inh inconclusive, HCV inhibitor inconclusive
Cc1ccc(Nc2nc(-c3c(C)nc4ccccn34)cs2)cc1	VACV Venus inh 10µM, Lassa entry inh inconclusive, Vaccinia mCherry inconclusive, HCV inhibitor inconclusive
CC(=O)OC[C@H]1O[C@H](CC=NO[C@H](C)CN2CCCCc3nc(C)c(C)cc32)C=C[C@@H]1OC(C)=O	none (no result: VACV Venus inh, Lassa entry inh, Vaccinia mCherry, HCV inhibitor)
CC=C[C@@H]1Oc2ccc(OC)cc2N2C(=O)[C@H](C)[C@@H](OCOC)[C@H]12	none (no result: VACV Venus inh, Lassa entry inh, Vaccinia mCherry, HCV inhibitor)
S=C(NC1CCCC1)N1CCN(c2cccc(Cl)c2)CC1	HCV inhibitor 13µM (no result: VACV Venus inh, Lassa entry inh, Vaccinia mCherry, MARV entry inh)
CNc1nc(NCc2ccco2)c2ccccc2n1	VACV Venus inh inconclusive (no result: Lassa entry inh, MARV entry inh, HCV inhibitor)
CCN1C(=O)[C@H]2[C@H]3[C@H](O)[C@H](O)C/C(=N\OC[C@@H](O)COCc4ccco4)[C@@H]3CC[C@H]2C1=O	none (no result: VACV Venus inh, Lassa entry inh, Vaccinia mCherry, HCV inhibitor)
CC(C)c1ccc(/C=N/Nc2ccc(C(=O)O)cc2)cc1	Lassa entry inh 0.65µM, MARV entry inh 1.5µM (no result: VACV Venus inh, Vaccinia mCherry)
CCCCCCCSc1cc(OC)c(CCN(C)C)cc1OC	VACV Venus inh 10µM, Lassa entry inh inconclusive, Vaccinia mCherry inconclusive, MARV entry inh inconclusive, HCV inhibitor inconclusive
Fc1ccc(Nc2nc(N3CCOCC3)nc(N3CCOCC3)n2)cc1	Lassa entry inh inconclusive, MARV entry inh 7.1µM
COc1cc([C@@H]2c3cc4c(cc3C[C@H]3COC(=O)[C@@H]32)OCO4)cc(OC)c1O	VACV Venus inh inconclusive, Vaccinia mCherry 10µM (no result: Lassa entry inh, MARV entry inh, HCV inhibitor)
CC1CCCN(C(=O)c2cc3c(=O)n(C)c4ccccc4c3s2)C1 (centres undefined)	none (no result: HCV inhibitor)
Cc1ccc(NC(=O)CCNC(=O)c2ccc(Br)cc2)cc1S(=O)(=O)N1CCOCC1	Vaccinia mCherry inconclusive, HCV inhibitor inconclusive
Cc1ccc(S(=O)(=O)N2CCC(=O)N(C(COCc3cccc(C(F)(F)F)c3)Cc3ccccc3)CC2)cc1 (centres undefined)	Lassa entry inh inconclusive, Vaccinia mCherry inconclusive, MARV entry inh inconclusive, HCV inhibitor 10µM
CCc1ccc(OCCNc2cc(N3CCNC(C)C3)ccc2[N+](=O)[O-])cc1 (centres undefined)	HCV inhibitor 14.1µM (no result: VACV Venus inh, Lassa entry inh, Vaccinia mCherry, MARV entry inh)
Cc1nnc(NC(=O)c2nc(S(=O)(=O)Cc3ccccc3)ncc2Cl)s1	Lassa entry inh inconclusive, MARV entry inh inconclusive, HCV inhibitor 10µM
CCOc1ccc(NC(=S)N(CCCN2CCOCC2)Cc2cn(C)c3ccccc23)cc1	MARV entry inh inconclusive, HCV inhibitor 10µM
COC(=O)CCCn1c(-c2ccc(C)cc2)c(C)n2c3c(=O)n(C)c(=O)n(C)c3nc12	Lassa entry inh inconclusive (no result: HCV inhibitor)
C=C1CC2(OC1=O)c1ccccc1CCc1ccccc12	VACV Venus inh 14µM, Lassa entry inh 20µM, Vaccinia mCherry inconclusive, MARV entry inh inconclusive, HCV inhibitor inconclusive
Cc1ccc(-c2cc(C(F)F)n3ncc(C(=O)N4CCN(c5cccc(C)c5C)CC4)c3n2)cc1	Lassa entry inh inconclusive, MARV entry inh inconclusive, HCV inhibitor 32µM
Cc1ccc(C[n+]2c(-c3ccc(C)cc3)cc(-c3ccc(C)cc3)cc2-c2ccc(C)cc2)cc1	VACV Venus inh 3.5µM, Vaccinia mCherry inconclusive, HCV inhibitor 2.2µM (no result: Lassa entry inh, MARV entry inh)
Cc1cc2cc(CN(Cc3cccs3)C(=S)NCc3ccco3)c(=O)[nH]c2cc1C	MARV entry inh 14µM, HCV inhibitor 11µM
CC(C)CC(=O)Nc1nc2c(s1)CC(C(C)(C)C)CC2 (centres undefined)	MARV entry inh inconclusive (no result: HCV inhibitor)
Cc1ccc(C(=O)COC(=O)C(CC(C)C)NC(=O)C2CCC(C)CC2)cc1 (centres undefined)	none (no result: HCV inhibitor)
Cc1ccc(-n2cc(CN3CCC(O)(c4ccccn4)CC3)c(-c3ccc(F)cc3)n2)cc1	VACV Venus inh inconclusive, Lassa entry inh inconclusive, Vaccinia mCherry inconclusive, MARV entry inh 4µM, HCV inhibitor inconclusive
Cc1cnc(NC(=O)c2cccc(S(=O)(=O)N3CC(C)OC(C)C3)c2)s1 (centres undefined)	HCV inhibitor 11µM (no result: VACV Venus inh, Lassa entry inh, Vaccinia mCherry, MARV entry inh)
CCn1ncc(Br)c1C(=O)Nc1cccc(F)c1	none
CNc1nc(N)c([N+](=O)[O-])c(Nc2cccc(F)c2)n1	HCV inhibitor 22µM
CCCN(C(=O)c1c(C)oc2ncnc(N3CCOCC3)c12)c1ccc(Cl)c(Cl)c1	none (no result: HCV inhibitor)
CN(C)CCNS(=O)(=O)c1ccc(N2CCc3ccccc32)c([N+](=O)[O-])c1	Vaccinia mCherry inconclusive, MARV entry inh inconclusive, HCV inhibitor 10µM
CCCCn1c(O)c(/C(CC)=N/N2CCCCC2c2cccnc2)c(=O)[nH]c1=S (centres undefined)	Lassa entry inh inconclusive, MARV entry inh inconclusive
CN[C@@H](C)[C@H](O)c1ccccc1	MARV entry inh 11µM (no result: Lassa entry inh, HCV inhibitor)
CCOc1nc(SCCOc2ccccc2)nc(N(C)C)n1	MARV entry inh inconclusive, HCV inhibitor 11µM
O=C(Nc1ccc(F)cc1)c1nn(-c2ccccc2)c(=O)cc1Cl	VACV Venus inh 28µM, Lassa entry inh inconclusive, Vaccinia mCherry inconclusive, MARV entry inh 7.1µM, HCV inhibitor 6.3µM
Cc1ncc(CO)c(/C=N/NC(=O)c2cc3c(s2)CCCC3)c1O	Lassa entry inh inconclusive, MARV entry inh inconclusive, HCV inhibitor 7.9µM (no result: VACV Venus inh, Vaccinia mCherry)
O=C(/C=C/c1ccccc1)NC(=S)Nc1cccnc1	MARV entry inh 12µM
CC1CN(S(=O)(=O)c2cccc(C(=O)N3CCC(C(N)=O)CC3)c2)CC(C)O1 (centres undefined)	MARV entry inh inconclusive
O=S(=O)(c1ccc(Nc2ccc(-c3ccc4c(c3)OCCO4)nn2)cc1)N1CCCC1	VACV Venus inh inconclusive, MARV entry inh inconclusive, HCV inhibitor inconclusive
COC(=O)C1=C(c2ccc(OCc3ccccc3)cc2)C[C@@H]2CC[C@H]1N2C(=O)NCc1cccc(OC)c1	VACV Venus inh inconclusive, Vaccinia mCherry inconclusive, HCV inhibitor 6.3µM (no result: Lassa entry inh, MARV entry inh)
COc1cc(NS(=O)(=O)c2ccc(OC)c(C)c2C)c(OC)cc1Cl	VACV Venus inh inconclusive, Lassa entry inh inconclusive, Vaccinia mCherry inconclusive, MARV entry inh inconclusive, HCV inhibitor 10µM
Cc1ccc(C2/C=C\CC(NC(=O)OCC3c4ccccc4-c4ccccc43)CC(=O)N2Cc2ccccc2)cc1 (centres undefined)	HCV inhibitor 18µM (no result: Lassa entry inh, MARV entry inh)

Assay outcomes deposited in PubChem by National Center for Advancing Translational Sciences (NCATS).
